Most compounds without a hit are left out; they make up all but 4% or so of the library.
AF4-AF9 inh = inhibitors of human MLL-AF4/AF9 interaction; P42568; AlphaScreen, biotin-AF4 peptide binding to FLAG-AF9; inhibition, % at 10 µM; 0.47% of 350,000 active; AID 651704;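 active means every replicate reaching a set inhibition limit, whatever the replicate mean, cut at about 25% in these data; inconclusive means mean inhibition reaches that limit but some replicates miss it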;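 further: 0% = plate neutral control median and 100% = total signal loss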
FGF22 binding = shifts melting point of recombinant human FGF22 | Q9HCT0 | recombinant FGF22 thermal shift, SYPRO orange fluorescence; percent of sucrose octasulfate shift, DMSO zero | activity (Tm shift, normalised), % at 9.99 µM | 1.5% of 340,000 active | AID 651658;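 active means mean Tm shift, scaled 0 neutral to 100 positive control, at about 1.3% or above, every replicate too, limit read from the data; inconclusive means no clear call, values can overlap the other calls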
DENV2 CPE rescue = protects cells from dengue virus 2 cytopathic effect; DENV2-infected cells, cytopathic effect rescue, plate reader; CPE inhibition, % at 9.99 µM; 1.7% of 350,000 active; AID 651640; in the data active means CPE inhibition above about 20%, passing the limit was not always enough; inconclusive means no clear call, values can overlap the other calls; tested in BHK-21 cells;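 further: 0% = median of neutral control wells and 100% = median of positive control wells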
RAD52 anneal inh = RAD52 (human) annealing inhibition; recombinant RAD52 DNA annealing, FRET fluorescence; inhibition, % at 18.7 µM; 0.46% of 360,000 active;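 active means every replicate showing at least 50% inhibition; inconclusive means mean inhibition at least 50% but not in every replicate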
Target sequence (P43351 whole entry, looked up): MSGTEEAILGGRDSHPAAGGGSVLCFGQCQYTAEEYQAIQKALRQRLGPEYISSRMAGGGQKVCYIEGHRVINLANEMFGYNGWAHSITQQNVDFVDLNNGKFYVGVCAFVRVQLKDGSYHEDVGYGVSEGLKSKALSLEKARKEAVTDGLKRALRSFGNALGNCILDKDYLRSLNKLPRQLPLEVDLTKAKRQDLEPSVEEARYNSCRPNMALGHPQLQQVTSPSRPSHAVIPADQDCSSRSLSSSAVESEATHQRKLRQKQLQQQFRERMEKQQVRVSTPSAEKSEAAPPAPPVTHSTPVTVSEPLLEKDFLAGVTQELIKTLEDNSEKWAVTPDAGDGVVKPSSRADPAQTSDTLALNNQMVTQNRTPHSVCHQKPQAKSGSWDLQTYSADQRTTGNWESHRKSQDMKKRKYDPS
ERAP1 HTS inh = inhibitors of human ERAP1 aminopeptidase; recombinant ERAP1, Leu-AMC fluorescence, 60 min; inhibition, % at 10.7 µM; 0.15% of 340,000 active;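 active means mean replicate inhibition of at least 30%, or all replicates individually reaching that 30% level; inactive means mean below 30% and not every replicate reaching it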;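 further: 0% = neutral control wells and 100% = L-leucinethiol positive control wells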
* hit, by the source's call.

Results for CO[C@H]1CN(C)C(=O)c2ccc(NS(C)(=O)=O)cc2OC[C@H](C)N(Cc2ccccc2)C[C@@H]1C ?
AF4-AF9 inh: -0.1; FGF22 binding: -0.4; DENV2 CPE rescue: -7.3; RAD52 anneal inh: 4.6; ERAP1 HTS inh: -10.3

How did COc1ccc(CN2[C@@H](CO)[C@@H]3c4ccccc4NC[C@@H]32)cc1 do in these assays?
AF4-AF9 inh: 1.7; FGF22 binding: 0.3; DENV2 CPE rescue: 66.4*; RAD52 anneal inh: 1.7; ERAP1 HTS inh: -0.3

What do the screens show for `Cc1nnc(NC(=O)CSc2n[nH]c(-c3ccccc3C)n2)s1`?
AF4-AF9 inh: 1.1; FGF22 binding: -0.2; DENV2 CPE rescue: -0.9; RAD52 anneal inh: -1.0; ERAP1 HTS inh: 0.9

Results for NC(=O)C1CCN(C2=C(NS(=O)(=O)c3ccccc3)C(=O)c3ccccc3C2=O)CC1 ?
AF4-AF9 inh: 12.8; FGF22 binding: -0.4; DENV2 CPE rescue: -3.1; RAD52 anneal inh: -10.6; ERAP1 HTS inh: 1.5

How did COc1cccc2c1OCC(CN1CCN(CCC(C)C)C(CCO)C1)=C2 (centres undefined) do in these assays?
AF4-AF9 inh: 1.1; FGF22 binding: 43.2*; DENV2 CPE rescue: 6.4; RAD52 anneal inh: -10.3; ERAP1 HTS inh: 4.6

What do the screens show for `COc1ccc(COC(=O)C2=C(C)NC(=O)NC2c2ccc(F)cc2)cc1` (centres undefined)?
AF4-AF9 inh: -2.0; FGF22 binding: 0.1; DENV2 CPE rescue: 60.8*; RAD52 anneal inh: -9.3; ERAP1 HTS inh: 6.2

What do the screens show for `C#CCOCCOCCOCCNc1nc(N2CCN(C(=O)[C@H](CCC(=O)O)n3cc([C@@H](N)CC(N)=O)nn3)CC2)nc(N2CCN(C(=O)[C@H](CCC(=O)O)n3cc([C@@H](N)CC(N)=O)nn3)CC2)n1`?
AF4-AF9 inh: 0.0; FGF22 binding: 0.0; DENV2 CPE rescue: inconclusive; RAD52 anneal inh: -9.3; ERAP1 HTS inh: -2.2

What do the screens show for `O=C(O)CC(CCc1ccccc1)OC1OC(CO)C(O)C(O)C1O` (centres undefined)?
AF4-AF9 inh: 7.2; FGF22 binding: 0.0; DENV2 CPE rescue: -7.9; RAD52 anneal inh: 6.5; ERAP1 HTS inh: 32.2*

Results for C[C@H](CO)N1C[C@H](C)[C@@H](CN(C)CC2CC2)OCCCC[C@H](C)Oc2ccc(NS(=O)(=O)c3ccc(Cl)cc3)cc2C1=O ?
AF4-AF9 inh: 10.8; FGF22 binding: 0.5; DENV2 CPE rescue: -3.0; RAD52 anneal inh: 5.2; ERAP1 HTS inh: 6.0

What do the screens show for `CO[C@@H]1CN(C)C(=O)c2ccc(NC(=O)c3ccccn3)cc2OC[C@@H](C)N(CC2CC2)C[C@H]1C`?
FGF22 binding: 0.0; DENV2 CPE rescue: -6.0

Results for N#Cc1c(Nc2ccc(F)cc2)sc(C(=O)c2ccccc2)c1N ?
AF4-AF9 inh: -4.5; FGF22 binding: 43.0*; DENV2 CPE rescue: -6.1; RAD52 anneal inh: 3.6; ERAP1 HTS inh: -1.2

How did Cc1ccc2nc(-c3cccc(Br)c3)c(Cc3ccsc3)n2c1 do in these assays?
AF4-AF9 inh: 1.9; FGF22 binding: 0.1; DENV2 CPE rescue: 24.4*; RAD52 anneal inh: -34.8; ERAP1 HTS inh: -0.4

How did C[C@H](CO)N1C[C@H](C)[C@@H](CN(C)Cc2ccc(Cl)c(Cl)c2)OCCCC[C@H](C)Oc2ccc(NS(=O)(=O)c3ccc(F)cc3)cc2C1=O do in these assays?
AF4-AF9 inh: -16.9; FGF22 binding: -0.1; DENV2 CPE rescue: 3.2; RAD52 anneal inh: -70.9; ERAP1 HTS inh: 2.6

What do the screens show for `O=C(Nc1cc(F)ccc1F)N1CCCCN2[C@H](C1)[C@H](c1ccc(C3=CCCCC3)cc1)[C@@H]2CO`?
AF4-AF9 inh: 0.8; FGF22 binding: -0.3; DENV2 CPE rescue: -9.1; RAD52 anneal inh: 27.3; ERAP1 HTS inh: -1.1

What do the screens show for `COc1ccc2c3c([nH]c2c1)[C@H](CO)N(Cc1cccc(Cl)c1)CC31CCN(C)CC1`?
AF4-AF9 inh: -1.2; FGF22 binding: -0.2; DENV2 CPE rescue: 12.3; RAD52 anneal inh: 18.6; ERAP1 HTS inh: -0.5

How did CC1(C)CC(=O)C(C=Nc2ccc(N)cc2)=C(O)C1 do in these assays?
AF4-AF9 inh: 3.3; FGF22 binding: 0.0; DENV2 CPE rescue: 1.9; RAD52 anneal inh: -0.4; ERAP1 HTS inh: 3.1

How did C=CCNc1nc(C(=O)OCC(=O)NCc2ccccc2OC)cs1 do in these assays?
AF4-AF9 inh: 1.1; FGF22 binding: 0.0; DENV2 CPE rescue: 65.9*; RAD52 anneal inh: -22.6; ERAP1 HTS inh: -0.5

What do the screens show for `CC(C)CC#Cc1ccc2c(c1)O[C@H](CN(C)Cc1ccc(F)cc1)[C@H](C)CN([C@@H](C)CO)S2(=O)=O`?
AF4-AF9 inh: 2.4; FGF22 binding: -0.3; DENV2 CPE rescue: 15.7; RAD52 anneal inh: 11.1; ERAP1 HTS inh: -0.1
